Screens deposited in PubChem by National Center for Advancing Translational Sciences (NCATS).
NPC1 prom act – qHTS Assay for NPC1 Promoter Activators; Huh7 NPC1 promoter luciferase reporter, 24 h; Potency, µM (series often up to 9.22 µM), inactives show top-dose activation, actives largely listed as activators; actives 2.4% (n = 320,000); AID 485313, 2010; also: % of control where 0% means no effect; nearly all actives have a fitted effect of over 60% in size
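Compounds in DMSO were transferred onto Huh7 NPC1-luciferase reporter cells pre-incubated 2 h; after 24 h at 37 °C, Amplite reagent was dispensed and luminescence recorded 10 min later.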
KinaseGlo FLuc – Counterscreen for Luciferase (Kinase-Glo TM) Inhibition. actives 0.28% (n = 200,000). AID 1379, 2008. Potency, µM (series often up to 38.3 µM), for inactives: top-dose activity change, negative = inhibition, most hits filed as inhibitors. Kinase-Glo luciferase, ATP luminescence, 8 min. Luciferin 4-monooxygenase (Photuris pensylvanica), Q27757; also: % is scaled to controls: 0 for no effect and ±100 for the full control effect; nearly all actives have a fitted effect of over 60% in size
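Compound is pinned into ATP-containing buffer (10 uM ATP, imidazole pH 7.2, 7 mM MgCl2). Kinase-Glo luciferase reagent is then added. Light output is recorded following an 8-min room-temperature incubation.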
SMN2 splice enh – qHTS Assay for Enhancers of SMN2 Splice Variant Expression. Potency, µM (series often up to 46.1 µM), inactives show at the highest dose activity change, positive = activation, hits mostly activators. HEK293 SMN2-luciferase splicing reporter, luminescence, 30-36 h. AID 1458, 2008. actives 2.8% (n = 210,000); also: % of control where 0% means no effect; nearly all actives have a fitted effect of over 55% in size
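HEK293 cells carry an SMN2 minigene-luciferase reporter in which exon 7 inclusion puts luciferase in frame. Cells were seeded at 2000 cells/well, attached for 10-12 hours, then exposed to compounds for 30-36 hours at 37C before ONE-Glo luminescence.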
ELG1 genotoxic – qHTS screen for small molecules that induce genotoxicity in human embryonic kidney (HEK293T) cells expressing luciferase-tagged ELG1; AID 504466, 2011; actives 1.3% (n = 330,000); Potency, µM (series often up to 46 µM), without a hit: at the top dose activity change, positive = activation, most hits filed as activators; HEK293T ELG1-luciferase reporter, luminescence, 16 h; also: % of control where 0% means no effect; nearly all actives have a fitted effect of over 60% in size
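Step 1: seed 2,000 HEK293T ELG1-luciferase cells per well. Step 2: add compound or DMSO, incubate 16 hr at 37 °C. Step 3: ONE-Glo, 30 min at room temperature, read luminescence.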
Rab9 prom act – qHTS Assay for Rab9 Promoter Activators | Huh7 Rab9 promoter-luciferase reporter, luminescence, 24 h | Potency, µM (series often up to 9.22 µM), for inactives: top-dose activation, negative = inhibition, most hits filed as activators | actives 2.8% (n = 320,000) | AID 485297, 2010; also: % of control where 0% means no effect; nearly all actives have a fitted effect of over 60% in size
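Quantitative HTS format; Huh7 Rab9-luciferase reporter cells (1500/well) receive compound 2 h post-plating, incubate 24 h at 37 °C, then get luciferase reagent for 10 min before luminescence reading.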
FLuc modulator – qHTS profiling assay for firefly luciferase inhibitor/activator using purifed enzyme and Km concentrations of substrates (counterscreen for miR-21 project); purified FLuc, Km substrates, luminescence inhibition; actives 6.9% (n = 360,000); Luciferin 4-monooxygenase (Photinus pyralis), P08659; Potency, µM (top dose mostly 57.5 µM), for the others: at the highest dose activity change, negative = inhibition, actives largely listed as inhibitors;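 also: plate controls were vehicle for no effect and reference inhibitor for full effect; nearly all actives have a fitted effect of over 55% in size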
Target sequence (P08659 whole entry, looked up): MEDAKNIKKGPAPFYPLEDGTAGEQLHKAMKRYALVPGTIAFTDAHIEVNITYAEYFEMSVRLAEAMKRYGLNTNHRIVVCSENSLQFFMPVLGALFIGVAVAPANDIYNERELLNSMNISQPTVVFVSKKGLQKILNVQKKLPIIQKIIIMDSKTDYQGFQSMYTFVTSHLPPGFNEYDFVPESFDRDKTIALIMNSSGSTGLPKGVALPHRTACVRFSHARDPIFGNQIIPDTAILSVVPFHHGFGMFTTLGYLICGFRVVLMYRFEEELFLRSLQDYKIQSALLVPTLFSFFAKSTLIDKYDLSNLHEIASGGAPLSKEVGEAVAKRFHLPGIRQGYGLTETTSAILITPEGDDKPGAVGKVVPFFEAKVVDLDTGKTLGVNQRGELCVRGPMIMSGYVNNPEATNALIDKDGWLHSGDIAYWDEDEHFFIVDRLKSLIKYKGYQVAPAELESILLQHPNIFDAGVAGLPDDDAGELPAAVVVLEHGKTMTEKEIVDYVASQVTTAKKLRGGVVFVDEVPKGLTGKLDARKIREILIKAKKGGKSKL
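Biochemical qHTS of compounds, final roughly 60 µM downward over six points, against 10 nM purified firefly luciferase using Km concentrations of substrates (10 uM D-luciferin, 10 uM ATP) in Tris acetate pH 7.5 buffer; luminescence output.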
Active calls of the source: *; ? = inconclusive; . = no result given; [ ] = dose if it differs, or a comment. Hits are enriched below; roughly 7.5% of the tested compounds scored in any of these assays. Calls follow the shape of the dose curve; as a rule, active = well fitted curve in the direction sought with a large enough effect; inconclusive = small, poorly fitted or top-dose-only effect, or another doubt; inactive = no such curve, though single readings can be large; an effect the other way counts as inactive or inconclusive. Potency is read from the fitted curve at half-maximal effect.

SMILES	NPC1 prom act	KinaseGlo FLuc	SMN2 splice enh	ELG1 genotoxic	Rab9 prom act	FLuc modulator
O=C(Nc1ccccc1)N1CC=C(c2ccccc2)CC1	2.24µM*	1.0%	12.6µM*	2.59µM*	1.58µM*	4.78µM*
COc1ccc(-c2cc(C(=O)Nc3cc(Cl)ccc3O)no2)cc1	3.55µM*	.	.	16.4µM*	?	?
O=C(CCSc1ccc(Cl)cc1)N1CCN(c2ncccn2)CC1	?	-8.0%	8.3%	?	24.9%	19µM*
O=C(O/N=C1\CCS(=O)(=O)c2sccc21)c1c(F)cccc1F	-8.6%	-3.4%	-6.1%	-2.1%	-16.2%	4.78µM*
CC(Oc1ccc(C(=O)NCCc2ccccc2)cc1)C(=O)O (stereo not drawn)	7.9%	-5.5%	-6.8%	1.8%	1.0%	-19.2%
O=C(NCCCc1ccccc1)c1ccc(F)cc1	?	.	.	?	1.78µM*	23.9µM*
Nc1ccccc1-c1nnc(-c2ccc(-c3ccccc3)cc2)o1	3.98µM*	-20.6%	?	2.59µM*	3.16µM*	3.01µM*
Cc1ccc2c(CC(=O)Nc3cccc(S(=O)(=O)N4CCOCC4)c3)coc2c1	-2.5%	-2.5%	-3.1%	-1.1%	4.1%	?
CC(C)(C)COS(=O)OCC(C)(C)C	.	-4.8%[7.66 µM]	-22.4%[9.22 µM]	.	.	.
CCOc1c(Cl)cc(C(=O)Nc2cccc(C(=O)O)c2)cc1Cl	0.562µM*	1.2%	.	?	0.708µM*	3.01µM*
CSc1ccccc1-c1nnc(-c2ccc(C)cc2)o1	?	1.8%	10µM*	?	?	1.51µM*
Cc1ccccc1N(CC(=O)N/N=C/c1ccc(N(C)C)cc1)C(=O)c1ccccc1	8.0%	-5.5%	13.7%	0.9%	6.7%	-17.9%
O=C(CSc1nccn1Cc1ccccc1)Nc1nc2ccccc2s1	.	.	.	.	.	16.9µM*
COc1ccccc1CNC(=O)C1CCCN(c2nc3ccccc3n3cccc23)C1 (stereo not drawn)	.	.	.	.	.	-6.1%
Cc1ccc2nc(CSc3nc(C)cc(C)c3C#N)[nH]c2c1	11.8%	-1.3%	4.47µM*	?	?	3.38µM*
OCCC1CN(Cc2cccc(-n3cccn3)c2)CCN1Cc1ccccc1 (stereo not drawn)	-3.8%	-1.3%	-13.3%	-4.6%	-2.4%	-14.3%
COc1ccc2nc(NC(=O)CN(C)S(=O)(=O)c3cccs3)sc2c1	18.2%	4.7%	3.3%	-4.0%	18.2%	16.9µM*
c1ccc2c(c1)Cn1nnnc1-2	16.6%	-3.3%	-7.0%	-6.5%	12.9%	5.0%
CCc1ccc(OCc2ccccc2C(=O)Nc2ccc3nc(C)cc(N)c3c2)cc1	.	-4.2%[39.9 µM]	.	.	.	.
O=C(COC(=O)/C=C/c1ccccc1)Nc1ccc(Cl)cn1	7.6%	.	.	-0.5%	2.1%	0.3%
CC(C)CC1NC(=O)c2cc(Cl)ccc2-n2c1nc1ccc(F)cc1c2=O (stereo not drawn)	.	.	.	1.9%	.	.
O=C(c1ccc(CSc2nc3ccncc3n2Cc2ccccc2F)cc1)N1CCCCCC1	.	.	-17.5%	.	.	23.9µM*
CN(C)c1ccc(NS(=O)(=O)c2cc(Cl)ccc2Cl)cc1	-2.4%	3.5%	-8.0%	4.6%	-0.5%	19µM*
O=C(Nc1ccc(N2CCOCC2)c(Cl)c1)c1ccc(-n2cnnc2)cc1	-0.3%	.	.	7.1%	2.0%	-0.7%
CS(=O)(=O)Nc1cccc(-c2nccc(NCc3ccccc3)n2)c1	.	-2.1%	-11.8%	.	.	.
O=C(O)CSC(=S)N1CCCC1	-1.6%	.	.	-1.9%	-2.0%	-2.6%
COc1cccc(NC(=O)CN(C)C(=O)CNC(=O)c2sc3ccccc3c2Cl)c1	19.3%	.	.	13.3%	24.7%	4.78µM*
Cc1ccc(NC(=O)c2ccc3c(c2)OCCO3)cc1	0.316µM*	-10.7%	0.708µM*	?	0.1µM*	0.536µM*
Cc1ccc(NC(=O)COc2ccccc2C(=O)NCCc2ccccc2)cc1	1.8%	.	.	-0.4%	8.8%	21.3µM*
Cc1ccc(C2=NCCn3c2c2ccc(C(F)(F)F)cc2[n+]3[O-])cc1	4.2%	.	.	2.9%	-3.2%	?
